Hit rate of the full screen: of about 310,000 compounds, about 2,600 (0.84%) were called active. The sample as a whole holds a higher share of actives than the screen did. Unmarked numbers belong to inactive results.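 Rule for the calls: active = fluorescence ratio B-score at or below minus 3 SD of library scores, with starting-brightness B-score within 2 SD (cut at about -4.2 in these data); inactive = the rest.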
The compounds below were run against Inward rectifier potassium channel 2 (Mus musculus) (UniProt P35561) (assay: inhibitors of mouse Kir2.1 inward-rectifier potassium channel (AID 1672;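 note: channel flux triggered by added potassium and thallium sulfate stimulus; B-score of peak minus minimum fluorescence over baseline after thallium stimulus; more negative B-score means stronger Kir2.1 block with less thallium influx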)). Settings: HEK293-Kir2.1, FluxOR thallium flux fluorescence; at 10 µM; stronger effect = lower value.
Chain of Inward rectifier potassium channel 2 (Mus musculus) (P35561 whole entry, looked up): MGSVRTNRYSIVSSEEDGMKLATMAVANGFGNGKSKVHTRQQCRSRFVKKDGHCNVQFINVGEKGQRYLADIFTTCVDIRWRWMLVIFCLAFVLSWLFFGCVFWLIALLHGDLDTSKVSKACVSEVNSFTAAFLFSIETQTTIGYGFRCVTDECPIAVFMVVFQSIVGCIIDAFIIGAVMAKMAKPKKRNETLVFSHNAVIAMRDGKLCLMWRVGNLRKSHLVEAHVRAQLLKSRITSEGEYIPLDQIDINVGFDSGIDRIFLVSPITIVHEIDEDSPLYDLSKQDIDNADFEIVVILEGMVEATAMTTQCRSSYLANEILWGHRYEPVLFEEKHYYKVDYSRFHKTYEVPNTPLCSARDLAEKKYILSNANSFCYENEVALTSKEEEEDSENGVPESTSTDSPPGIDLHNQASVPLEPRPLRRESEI
`COc1ccccc1NS(=O)(=O)c1ccc(C(=O)N2CCN(c3ccccc3O)CC2)cc1` was tested, and the B-score was -0.57.
`CCCOc1ccc(C(=O)CCC(=O)OC(C)C(=O)Nc2ccc(NC(C)=O)cc2)cc1` (stereo not drawn) gave a B-score of 0.42.
With `COc1ccc(CCNc2cc(N3CCN(C(=O)c4ccccc4OC)CC3)ccc2[N+](=O)[O-])cc1OC` the B-score was -0.2.
In the case of `O=c1[nH]c(/C=C/c2cccc(Br)c2)nc2ccccc12`, the B-score is reported as 0.39.
With `CCCc1cc(=O)[nH]c(SCC(=O)c2cc(C)n(CCC)c2C)n1` the B-score was -6.83 (active).
For `CCC(C(=O)OCCN(CC)CC)c1ccccc1` (stereo not drawn), the B-score was 0.4.
`O=C(CN1CCOCC1)Nc1cccc([N+](=O)[O-])c1` was tested, and the B-score was -1.26.
Work on `CCOc1ccc(C(c2c(C)[nH][nH]c2=O)c2c(C)[nH][nH]c2=O)cc1OCC` yielded a B-score of -0.06.
With `COc1cccc(CNCc2ccc3c(c2)OCO3)c1` the B-score was 0.44.
Work on `COc1ccc(S(=O)(=O)NCC(c2ccc(C)cc2)N2CCN(C)CC2)cc1OC` (stereo not drawn) yielded a B-score of 1.23.
For `COc1ccc(CCNCc2c(-c3ccccc3)n(C)c3ccccc23)cc1`, the B-score was -10.9 (active).
With `Cc1cc(C)c(C)c(S(=O)(=O)Nc2ccc(O)cc2)c1C` the B-score was -9.99 (active).
Compound `CCOc1cc(N2CCOCC2)c(OCC)cc1NC(=O)COc1cccc(Cl)c1` has a B-score of -0.59.
In the case of `CCOc1ccc(S(=O)(=O)N2CCC(C(=O)OCc3ccc(OC)cc3)CC2)cc1`, the B-score is reported as -1.22.
Compound `OCc1ccc(-c2ccccc2)c(-c2ccccc2)c1` has a B-score of -1.83.
In the case of `CN1CCN(CCCCOc2cccc3ccccc23)CC1`, the B-score is reported as -1.84.
For `CCCCCOc1ccc(CSC2=NCCN2)cc1[N+](=O)[O-]`, the B-score was -0.86.
Work on `COc1ccc(C(CNCC(=O)Nc2ccccc2F)N(C)C)cc1` (stereo not drawn) yielded a B-score of -0.53.
Work on `O=C(Nc1ccccc1N1CCCC1)c1ccc(F)c(S(=O)(=O)N2CCOCC2)c1` yielded a B-score of -1.53.
`CC1COc2ccccc2N1C(=O)c1cccnc1Cl` (stereo not drawn) showed a B-score of -0.04.
Compound `COc1ccc2oc(C(=O)OCC(=O)N(CC(C)C)c3c(N)n(Cc4ccccc4)c(=O)[nH]c3=O)c(C)c2c1` has a B-score of 0.5.
In the case of `O=C(NNC(=O)c1ccc(-c2ccccc2)cc1)Nc1ccccc1`, the B-score is reported as -0.44.
Work on `Cc1ccc(S(=O)(=O)N2CCN(C(=O)Cc3sc(C)nc3-c3ccc(F)cc3)CC2)c(C)c1` yielded a B-score of -0.03.
In the case of `C=CCSc1nnc2c(n1)-c1cccc3cccc-2c13`, the B-score is reported as 1.16.
Work on `Cc1cccc(NC(=O)c2ccc(S(=O)(=O)N(C)CC3CCCO3)cc2)c1C` (stereo not drawn) yielded a B-score of 1.86.
Work on `CC(Oc1ccc(Br)cc1)C(=O)NCC(c1ccco1)N1CCCCC1` (stereo not drawn) yielded a B-score of -1.52.
In the case of `CCCCCCCCCCOC(=O)Cn1c(COc2cccc(OC)c2)[n+](C)c2ccccc21`, the B-score is reported as -8.13 (active).
In the case of `COc1ccc(N2CCC(CNC(=S)Nc3c(C)cccc3C)C2)cc1` (stereo not drawn), the B-score is reported as -6.34 (active).
For `CC(=O)N1C(C)c2ccccc2C(C)(C)CC12CCCCC2` (stereo not drawn), the B-score was -6.43 (active).
`Nc1ccccc1Sc1ccc(C(F)(F)F)cc1[N+](=O)[O-]` was tested, and the B-score was -2.03.
For `COCCCNC(=S)NC(=O)c1ccccc1`, the B-score was 0.
In the case of `CC(C)(C)Oc1ccccc1Nc1nc(NCCO)nc(N2CCCC2)n1`, the B-score is reported as 0.89.
Compound `Cc1ccc(S(=O)(=O)NC(C)C(=O)NCc2ccc(Cl)cc2)cc1` (stereo not drawn) has a B-score of 1.6.
In the case of `Cc1ccc2nc(SCC(=O)N3CCN(c4ccccc4)CC3)nc(=O)n2c1`, the B-score is reported as -0.66.
With `Cc1ccc(OCc2nc3ccccc3n2C)cc1` the B-score was -0.43.
With `COc1ccc(C(O)(C2CCCCC2)C(CN2CCCC2)c2ccccc2)cc1` (stereo not drawn) the B-score was -6.33 (active).
In the case of `CC(CCc1ccc(O)cc1)NCc1ccc(Cl)cc1Cl` (stereo not drawn), the B-score is reported as -1.22.
For `CCOc1ccccc1NS(=O)(=O)c1cc2c3c(c1)C(C)C(=O)N3CCC2` (stereo not drawn), the B-score was -0.71.
`O=C(CSc1ccccc1)Nc1cc(Cl)ccc1Oc1ccccc1` showed a B-score of -1.22.
In the case of `CC(=O)Nc1ccc(SCC(=O)Nc2ccccc2Oc2ccccc2)cc1`, the B-score is reported as -6.89 (active).
In the case of `O=Cc1ccc(Oc2cccc(C(F)(F)F)c2)nc1`, the B-score is reported as 0.35.
`CCOc1ccc(/C=C/C(=O)N(CC)CC(=O)NCc2cccs2)cc1OC` showed a B-score of 0.23.
In the case of `CN(Cc1c(F)cccc1Cl)C(=O)CNC(=O)c1ccc2c(c1)OCO2`, the B-score is reported as 0.45.
`CCN(CC(=O)NCc1cccs1)C(=O)c1ccc(OC)c(S(=O)(=O)N2CCOCC2)c1` was tested, and the B-score was -0.52.
For `CC(=O)C12CC(C)=C(C)CC1CC1C3CCC4=CC(=O)CCC4(C)C3CCC12C` (stereo not drawn), the B-score was 0.6.
Compound `C[C@H](NC(=O)OC(C)(C)C)c1nnc(SCC(N)=O)o1` has a B-score of -0.34.
`CC(NCc1ccccc1OC1CCCC1)c1ccccc1` (stereo not drawn) was tested, and the B-score was -12.7 (active).
`COc1ccc(Nc2nnc(C)c3ccccc23)cc1` gave a B-score of -0.1.
`CCOC(=O)c1c(C)[nH]c(C)c1S(=O)(=O)N(C)CC(=O)Nc1ccccc1C` gave a B-score of -0.21.
`CCCCN(C(=O)c1ccc(S(=O)(=O)N2CCOCC2)cc1)C1CCS(=O)(=O)C1` (stereo not drawn) showed a B-score of -1.08.
Work on `CC(C)(C)NCC(O)COc1cccc2[nH]c(=O)[nH]c12` (stereo not drawn) yielded a B-score of 1.46.
With `CCc1noc(C)c1C(=O)Oc1ccc(N(C)S(=O)(=O)c2ccc(C)c(C)c2)cc1` the B-score was -0.66.
`CCC(=O)OCc1c(C(F)(F)F)nn(C)c1Oc1cccc(C(F)(F)F)c1` was tested, and the B-score was -6.22 (active).
`COc1cccc(CN(C)CC(O)COC(c2ccccc2)c2ccccc2C)c1` (stereo not drawn) was tested, and the B-score was -9.28 (active).
For `CCN(CC)CCn1cnc2c1c(=O)[nH]c(=O)n2Cc1ccccc1`, the B-score was 0.13.
`CCOc1ccc(C(C)=O)cc1COC(=O)CN1C(=O)NC2(CCCC2)C1=O` was tested, and the B-score was -1.53.
Compound `CC(=O)NC(C)c1nc2ccccc2n1Cc1ccccc1F` (stereo not drawn) has a B-score of -2.56.
`O=C(NC1CCCC1)C1CCN(C(=O)Nc2cccc(Cl)c2)CC1` showed a B-score of -1.63.
